Bioassay records (PubChem BioAssay)
Compounds with a hit are over-represented: about 3.5% of the library has one in this group of screens.
MITF primary = blocks human microphthalmia-associated transcription factor | O75030 | AlphaScreen MITF homodimerization, bead proximity signal | inhibition, % at 2.6 µM | hit rate 0.91% among 650,000 | AID 1259374; in the data active means inhibition above about 50%;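 further: 0% = vehicle wells with protein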
FBW7 act = activators of human E3 ligase FBW7 | AlphaScreen FBW7–phospho-cyclin E peptide binding, activator screen | AID 1259310 | normalized activity (activation), % at 26.1 µM | Q969H0 | hit rate 0.13% among 650,000; in the data active means normalized activity above about 1.9%;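 further: purified mutant Fbw7 with reduced substrate affinity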
GPR151 ag = human GPR151 activation. hit rate 1% among 650,000. PathHunter beta-arrestin GPR151 cells, luminescence. Q8TDV0. activation, % at 11.2 µM; in the data active means activation above about 4.9%;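 further: 0% = median of compound wells and 100% = cells with positive control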
Target sequence (Q8TDV0 whole entry, looked up): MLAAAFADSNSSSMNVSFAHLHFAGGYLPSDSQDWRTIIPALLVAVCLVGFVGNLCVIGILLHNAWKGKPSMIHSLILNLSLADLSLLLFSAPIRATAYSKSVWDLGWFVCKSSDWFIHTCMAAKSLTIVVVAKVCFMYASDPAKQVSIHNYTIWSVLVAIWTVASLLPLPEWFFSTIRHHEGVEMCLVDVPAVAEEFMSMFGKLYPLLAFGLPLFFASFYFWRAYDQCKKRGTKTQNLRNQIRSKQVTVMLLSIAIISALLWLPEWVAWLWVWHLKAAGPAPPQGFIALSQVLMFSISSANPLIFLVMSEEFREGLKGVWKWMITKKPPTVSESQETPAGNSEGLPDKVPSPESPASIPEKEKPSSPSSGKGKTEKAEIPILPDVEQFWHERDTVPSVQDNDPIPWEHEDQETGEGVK
TEAD-YAP inh = TEAD-YAP interaction inhibition | AID 1259422 | HEK-TIYL cells, TEAD-Gal4/YAP UAS-luciferase luminescence | hit rate 1.4% among 640,000 | inhibition, % at 9.12 µM; in the data active means inhibition above about 32%;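 further: 0% = median of test compound wells and 100% = reference inhibitor wells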
Active calls of the source: *.

SMILES | MITF primary | FBW7 act | GPR151 ag | TEAD-YAP inh
O=c1cc2oc3cc(O)c(O)cc3c(-c3ccc([N+](=O)[O-])o3)c-2cc1O | 105.9* | -0.4 | -1.3 | 5.7
Cc1ccc(-c2cccc3cnc(Nc4ccc(-n5cnc(N6CCOCC6)n5)cc4)nc23)cn1 | 1.4 | 0.7 | 0.2 | 49.3*
COc1ccc(S(=O)(=O)Nc2cccc3c(C)c(C)[nH]c23)cc1 | 9.7 | -0.2 | 1.9 | 44.4*
COc1ccccc1N1CCN(c2nnnn2-c2ccccc2)CC1 | 3.3 | -0.2 | -0.6 | 36.8*
COc1ccc(C2CC(=O)C3=C(C2)NC(C)=C(C(=O)OC(C)C)C3c2ccc(F)cc2)cc1OC (stereo unspecified) | -13.7 | 0.1 | -0.1 | 42.4*
COc1ccccc1C(NC(C)=O)c1cc(Cl)c2cccnc2c1O (stereo unspecified) | 3.3 | -0.2 | -0.2 | 2.6
Oc1c(C=NC2CCCCCC2)sc2ccccc12 | 19.1 | -0.8 | -2.4 | 37.7*
COc1cc(CCC(=O)Nc2nnc(C)s2)cc(OC)c1OC | 2.0 | -0.1 | 0.6 | 55.4*
COc1ccccc1NC(=O)CN1CCN(CC(=O)Nc2ccccc2OC)CC1 | -29.1 | 0.0 | -1.5 | 0.4
Cn1c(=O)cc(OCC(=O)NC2CCCC2)c2ccccc21 | 4.5 | 0.3 | 1.2 | -12.5
Cc1nc2ccccn2c1C(=O)NCc1ccc2c(c1)OCO2 | 13.6 | 0.9 | 0.0 | 6.3
Cc1ccc(NC(=O)c2cc([N+](=O)[O-])cc(Cl)c2O)c(C)c1 | 5.7 | -0.1 | -9.0 | 52.9*
COc1ccc(C(=O)NNC(=O)c2ccc(NC(=O)C(C)C)cc2)cc1Br | 16.9 | 0.5 | 0.7 | 1.9
CC1=NN(c2ccccc2)C(=O)/C1=C/c1ccc(Cl)cc1 | 4.3 | -0.1 | 1.8 | -1.5
O=C(NNS(=O)(=O)c1ccc(F)cc1)Nc1ccc(Br)cc1 | -7.8 | -0.1 | -0.1 | 3.9
COc1ccc(O)c(C2=Nc3ccccc3N=C(c3ccccc3)C2)c1 | 9.7 | 2.1* | 1.7 | -46.1
C=CCNc1nc(N)c(C(N)=NC#N)s1 | -0.7 | 0.0 | 1.8 | 74.1*
CCN(CC)C(=O)CSc1nc2n[nH]c(C)c2c(=N)n1-c1cccc(OC)c1 | 7.7 | -0.1 | 0.5 | 43.8*
Cc1c(C2=N/C(=C/c3ccc(N(C)C)cc3)C(=O)O2)cccc1[N+](=O)[O-] | -11.3 | 0.1 | -0.7 | 1.3
Cc1nc2ccc(NS(=O)(=O)c3ccc(O)c(C(=O)O)c3)cc2s1 | 35.0 | 0.3 | 0.1 | 9.8
CCn1c(=N)c(C(=O)NCCOC)cc2c(=O)n3cccc(C)c3nc21 | 8.2 | 0.0 | -1.0 | 13.8
O=C1[C@@H]2CCCN2C(=O)[C@H]2CN(Cc3cnn(-c4ccccc4Cl)c3)CCN12 | 2.5 | -0.1 | 0.2 | -2.1
COc1ccc(CNC(=O)c2ccc3c(=O)n(-c4cc(C(F)(F)F)ccc4Cl)c(=S)[nH]c3c2)cc1 | 11.2 | 0.5 | -1.2 | 8.7
COc1cc2c(c(OC)c1OC)COC2=O | -2.2 | -0.1 | 1.0 | -2.5
O=C(Nc1ccc2c(c1)OCO2)C1CC12CCN(C(=O)c1ccc(-n3ccnc3)cc1)CC2 (stereo unspecified) | -8.5 | 0.0 | 2.5 | 4.5
SMILES | MITF primary | FBW7 act | GPR151 ag | TEAD-YAP inh
CC(=O)c1c(C)[nH]c(C(=O)CN(C)Cc2c(F)cccc2Cl)c1C | 6.4 | -0.2 | 0.3 | 48.6*
NS(=O)(=O)c1ccc(Nc2nccc(-c3cccc(Cl)c3Cl)n2)cc1 | 13.6 | 23.9* | 0.6 | -5.5
CC(=O)Nc1ccc(NC(=O)c2ccccc2)c(C)c1 | 1.0 | 11.8* | 1.9 | 3.7
COc1ccc2cnn(-c3nc4ccccc4[nH]3)c(=O)c2c1OC | -4.5 | -0.4 | -4.3 | 43.0*
O=C1c2ccccc2C(=O)N1CCCCN(C(=O)c1ccc([N+](=O)[O-])cc1)c1ccc(Cl)cc1 | 1.0 | -0.2 | -1.6 | -9.7
COc1cc(OC)nc(CSCCNC(=O)CCl)n1 | -0.8 | -0.1 | 1.1 | 9.8
COc1ccccc1N(CCC#N)C(=O)CCl | 3.5 | 0.0 | 0.0 | 17.6
CC(=O)NC(c1ccc(Cl)cc1Cl)c1ccc2cccnc2c1O (stereo unspecified) | 41.8 | -1.0 | 2.6 | 89.3*
CCOc1ccc(Br)cc1C(=O)N/N=C/c1ccc(C)o1 | -7.6 | 0.0 | -0.1 | 36.2*
O=C(COC(=O)C1CC2CCC(C1)C21SCCS1)Nc1ccc(F)cc1 (stereo unspecified) | -9.3 | 0.1 | 0.1 | 0.6
O=C1CN(S(=O)(=O)c2ccc(Cl)s2)CCN1 | 1.9 | 0.0 | 1.1 | 1.6
COc1ccc(C2(C(=O)NC(C)c3nc(-c4ccncc4)n[nH]3)CC2)cc1 (stereo unspecified) | -4.3 | -0.1 | -0.3 | 63.9*
OC[C@@H]1CCCN1c1ccnc2c(-c3ccc(F)cc3)cnn12 | 2.2 | 0.0 | -2.1 | 74.1*
Cc1ccc(C(=O)Nc2nc3ccccc3n2C)cc1 | 15.9 | -0.5 | -2.6 | 41.2*
COc1cc(OC)c(OC)cc1/C=N/Nc1ccccn1 | 5.2 | -0.1 | -0.5 | 14.6
COc1ccc(Cn2c(=S)[nH]c3cc(C(=O)Nc4cccc(C)c4)ccc3c2=O)cc1 | 11.2 | 0.5 | 0.6 | 3.1
COc1ccc(NC(=O)/C(C#N)=C\c2ccccc2O)cc1 | 19.3 | 0.3 | -2.8 | 39.7*
CC(=O)N(C1=C(N2CCOCC2)C(=O)c2ccccc2C1=O)c1ccc(Cl)c(Cl)c1 | 117.2* | -0.4 | -3.3 | 39.5*
c1cc(-n2cnc(N3CCOCC3)n2)ccc1Nc1cc2cc(-c3cn[nH]c3)ccc2cn1 | 9.6 | -0.3 | 0.8 | 91.8*
O=C(Nc1cc(Cl)ccc1O)c1ccc2c(c1)C(=O)N(Cc1cccnc1)C2=O | 0.8 | 0.0 | 1.1 | 8.2
CN(C)c1ccc(-c2ccc(OC3CCN(CCc4ccccn4)CC3)cc2)cn1 | 9.9 | -0.3 | 0.8 | 52.9*
CC(C)n1c(NCCN2CCOCC2)nc2c(Nc3ccccc3)ncnc21 | 2.8 | 0.2 | -4.0 | 41.1*
CCOC(=O)N1CCN(c2c(NCc3ccccc3)c(=O)c2=O)CC1 | -4.6 | 0.2 | 0.1 | 56.0*
CS(=O)(=O)N1CCc2cc(-c3csc(NC(=O)c4cccs4)n3)ccc21 | 10.1 | 0.1 | 0.0 | -9.6
O=C(Oc1ccc([N+](=O)[O-])cc1-n1cnnn1)c1ccc(Cl)cc1 | 1.6 | 0.2 | -0.2 | -5.4
SMILES | MITF primary | FBW7 act | GPR151 ag | TEAD-YAP inh
CCCOC(=O)CSC1=C(C#N)C(c2ccccc2)CC(=O)N1 (stereo unspecified) | 6.6 | 0.1 | 1.0 | 57.1*
CN(C)c1ccc(Nc2nc(-c3cccs3)cs2)cc1 | 13.9 | -0.2 | -1.6 | 69.8*
O=C(CN1CCN(S(=O)(=O)c2ccccc2)CC1)c1ccco1 | 10.8 | 0.2 | -0.5 | 6.4
CC1CCN(CCCC(=O)c2ccc(F)cc2)CC1 | 10.3 | 0.4 | 0.1 | 6.8
COc1cccc(-c2nc3nc(C)c(CCC(=O)O)c(C)n3n2)c1 | 0.6 | -0.1 | -0.2 | 48.5*
CCOC(=O)c1c(Cl)ccc2cnc(Nc3ccc(-n4cnc(N5CCOCC5)n4)cc3)nc12 | -0.8 | -0.2 | 0.1 | 58.6*
CNc1cc([N+](=O)[O-])ccc1N/C=C\C(=O)c1ccc(OC)c(OC)c1 | -6.2 | -0.2 | 0.2 | -6.7
Cc1cccc(-n2ncc3c(Nc4cccc5ccccc45)ncnc32)c1 | 19.1 | 0.2 | -1.4 | 32.5*
